A short description of experiment [1]: AP1 Signaling Pathway (AID 357; active means well fitted curve in either direction with a large enough effect, not every such curve was filed as active;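 further: ME-180 reporter cells stimulated with EGF at its EC50 level; on the % scale 0 is the no-effect control and ±100 the full control effect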). The conditions noted are these: ME-180 AP-1-bla reporter, EGF-induced, beta-lactamase ratio, 5 h. The gist of the method:
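First, ME-180 AP-1-bla cells were cultured overnight at 37 °C in low-serum Opti-MEM. Next, titrated compounds with EC50 EGF were incubated 5 hours. Finally, CCF4 was added for 2.5 hours and the 460/530 nm ratio recorded.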

The target of experiment [2] is Cytochrome P450 1A2 (Homo sapiens) (UniProt P05177). Kind of experiment: p450-cyp1a2 (AID 410; calls by dose curve; further: potency means the concentration at half of the fitted maximal effect;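 on activity change, negative = inhibition: -100% = full effect of reference inhibitor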). Put shortly: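 Luminescent readout of luciferin formed from Luciferin-ME by human CYP1A2; data normalized against complete inhibition by 57 uM furafylline. Enzyme 20nM, substrate 100uM at Km, 100mM KPO4 buffer, 60 min reaction at room temperature.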
Experiment [3] is described as follows: Stat Signaling Pathway (AID 446; active means well fitted curve in either direction with a large enough effect, not every such curve was filed as active;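 further: ME-180 cervical cancer cells given 40 pM IL-6 alongside compound; SIE-controlled beta-lactamase reporter measured as 460/530 nm FRET emission ratio; on the % scale 0 is the no-effect control and ±100 the full control effect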). Conditions: ME-180 SIE beta-lactamase reporter, IL-6 stimulated, 5 h. The gist of the method: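 Reporter line: ME-180 cervical carcinoma, SIE-beta-lactamase. Treatment: compound with 40 pM IL-6, 5 hrs, 37 C, in low-serum OPTI-MEM with 10 mM HEPES pH 7.3. Detection: 460/530 nm fluorescence.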
Experiment [4] deals with Glucocorticoid receptor (Homo sapiens) (UniProt P04150). Kind of experiment: GR-GFP Redistribution (AID 450;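 active means compounds whose dose series gives a full or clear partial fitted curve of increased nuclear translocation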; further: potency means the concentration at half of the fitted maximal effect). The conditions noted are these: U2OS GR-GFP nuclear translocation, laser cytometry, 2 h.
Experiment [5] shares this target. Kind of experiment: GR-EFC Redistribution (AID 451; calls by dose curve; further: potency means the concentration at half of the fitted maximal effect). The conditions noted are these: CHO-K1 GR-EFC translocation, beta-gal luminescence, 2 h. The gist of the method: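 CHO-K1 cells expressing nuclear EA and GR-ED fragments of b-gal; compounds titrated up to 46 uM final, 2 h at 37 C. GR nuclear translocation read as complemented b-gal luminescence after 1 h RT detection.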

In experiment [6] the target is Mitogen-activated protein kinase 10 (Mus musculus) (UniProt Q61831). Kind of experiment: JNK3 AlphaScreen Assay (AID 530; active means well fitted curve in either direction with a large enough effect, not every such curve was filed as active;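 further: kinase came from lysate of stimulated human HepG2 cells; signal reports phosphorylation of biotinylated GST-cJun 1-79 at Ser73 with 10 µM ATP; on the % scale 0 is the no-effect control and ±100 the full control effect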). The gist of the method:
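Pre-activated (IL-1β/TNFα) JNK3 in HepG2 lysates phosphorylates biotin-GST-cJun(1-79), 10 uM ATP; anti-phospho-cJun(Ser73) AlphaScreen read at room temperature, pH 7.6 Tris buffer. Compounds pre-incubated 15 min as titrations.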
A general note: Bead proximity is the source of the signal in Alpha formats.

In experiment [7] the target is 3',5'-cyclic-AMP phosphodiesterase 4B (Homo sapiens) (UniProt Q07343). Kind of experiment: qHTS Assay for Inhibitors of PDE-IV (AID 607; active means well fitted activation curve with a large enough effect in the main read-out, with a control signal flat, not every such curve was filed as active; further: % of control where 0% means no effect). Put shortly:
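Cell-based read-out of cAMP via a modified cyclic nucleotide-gated channel and membrane potential dye (535/590 nm) in HEK293 cells expressing PDE4 endogenously. Compounds tested up to 22.9 uM final; 100 uM RO 20-1724 reference.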
On the technique in general: Quantitative high-throughput screening tests each substance at several concentrations.

Experiment [8] in a line: qHTS Assay for Lipid Storage Modulators (AID 1519; calls by dose curve). The conditions noted are these: Drosophila S3 cells, BODIPY lipid droplet/cell ratio, laser cytometry, cells loaded with oleic acid; for activity change, negative = inhibition: at 25.7 µM (top of the series). Put shortly: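 Cells seeded at 5,000 per well were treated with compounds over a concentration series and loaded with oleic acid (400 uM, as added). Lipid droplet fluorescence (488 nm excitation, 500-530 nm channel) was read by laser-scanning cytometry and normalized to 20 uM Triacsin C.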

The target of experiment [9] is Ubiquitin carboxyl-terminal hydrolase 1 (Homo sapiens) (UniProt O94782). Kind of experiment: Inhibitors of USP1/UAF1: Pilot qHTS (AID 504865).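 Further: rhodamine fluorescence freed from ubiquitin-rhodamine substrate followed over time; top concentration of the series differs between compounds; on the % scale 0 is the no-effect control and ±100 the full control effect; nearly all actives have a fitted effect of over 35% in size.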 Put shortly:
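In 50mM HEPES pH 7.8 containing 0.5mM EDTA, 1mM TCEP, 0.1 mg/ml BSA and 0.01% Tween-20, 1nM USP1/UAF1 is exposed to compound for 15 min, then Ub-Rho (150nM final) is added and fluorescence is read over time.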

Experiment [10] addresses ATP-dependent 6-phosphofructokinase (Trypanosoma brucei brucei) (UniProt O15648). Kind of experiment: qHTS Assay to Find Inhibitors of T. brucei phosphofructokinase: hit validation (AID 492961). Further: on the % scale 0 is the no-effect control and ±100 the full control effect. Put shortly:
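Luminescence from ADP-Glo reports ADP generated as T. brucei PFK (1.25 nM) phosphorylates 0.5 mM fructose-6-phosphate using 0.1 mM ATP. Reactions ran 45 min at room temperature, pH 8.0.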

Experiment [11] addresses Luciferin 4-monooxygenase (Photinus pyralis) (UniProt P08659). Kind of experiment: Biochemical firefly luciferase enzyme assay for NPC (AID 624030).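 Further: purified P. pyralis luciferase at 10 nM with luciferin and ATP substrate; 0% = DMSO and -100% = full luciferase inhibition by PTC124 control; nearly all actives have a fitted effect of over 70% in size.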 Put shortly:
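Purified P. pyralis luciferase at 10 nM in 50 mM Tris Acetate (final), luminescence read within 5 minutes of enzyme addition to compounds. Activity normalised to PTC124 versus DMSO; concentration-response curves classed by r2, magnitude and activity.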

A short description of experiment [12]: qHTS profiling for inhibitors of Plasmodium falciparum proliferation (AID 504749).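 Further: 0% = DMSO vehicle and full inhibition = artemisinin control; nearly all actives have a fitted effect of over 60% in size.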 The conditions noted are these: P. falciparum in erythrocytes, SYBR Green DNA, 72 h, at 12.8 µM (top of the series). Put shortly:
(§1)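 P. falciparum-infected erythrocytes (0.3% parasitemia, 2.5% hematocrit) incubated with compound 72 h at 37 C, 5% CO2. Parasite DNA detected by SYBR Green after lysis, overnight at room temperature; normalised to 0.29 uM artemisinin and DMSO.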

The next experiment concerns CP201. The experiment is described as above. Conditions: P. falciparum in erythrocytes, SYBR Green DNA, 72 h; series mostly up to 12.8 µM. Put shortly:
as §1

The test system of the next experiment is CP238. Described as above. The conditions noted are these: P. falciparum in erythrocytes, SYBR Green DNA, 72 h; series mostly up to 12.8 µM. The gist of the method: as §1
The subject of another experiment is CP262. The experiment is described as above. Conditions: P. falciparum in erythrocytes, SYBR Green DNA, 72 h; series mostly up to 12.8 µM. The gist of the method: as §1
The subject of a further experiment is CP265. The experiment is described as above. Conditions: P. falciparum in erythrocytes, SYBR Green DNA, 72 h; series mostly up to 12.8 µM. Put shortly: as §1
The subject of a further experiment is FAB9. The description is as above. Conditions: P. falciparum in erythrocytes, SYBR Green DNA, 72 h; series mostly up to 12.8 µM. Put shortly:
as §1

The next experiment deals with JCK. Described as above. Conditions: P. falciparum in erythrocytes, SYBR Green DNA, 72 h; series mostly up to 12.8 µM. Put shortly: as §1
A short description of experiment [13]: NFAT Signaling Pathway (AID 444; active means well fitted curve in either direction with a large enough effect, not every such curve was filed as active). The conditions noted are these: Jurkat NFAT-bla M1, carbachol, beta-lactamase ratio, 5 h; at 7.69 µM (top of the series) unless noted. Put shortly: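 Jurkat cells with NFAT-driven β-lactamase reporter and co-expressed M1 receptor, stimulated with carbachol (final 1 uM, ~EC50), compound titration, 5 h at 37 °C. CCF4 loaded 1 h at RT; 460/530 nm ratio gave %activity and AC50.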

The subject of the next experiment is AS120. Kind of experiment: qHTS profiling for inhibitors of Plasmodium falciparum proliferation (AID 504749).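 Further: 0% = DMSO vehicle and full inhibition = artemisinin control; nearly all actives have a fitted effect of over 60% in size.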 The conditions noted are these: P. falciparum in erythrocytes, SYBR Green DNA, 72 h; series mostly up to 28.7 µM. Put shortly: as §1
[14] abbreviates: measured here: cell count channel max response.
[15] abbreviates: measured here: lipid channel max response.
The mark [16] stands for this setting: at 7.69 µM (top of the series) unless noted.

Values joined by “and” are separate entries in the source; they are usually repeats but may differ in a detail not shown here. Equal entries are not always repeated. Inconclusive results are not listed. Active and inactive are the calls of the source. Unless noted, the call rests on the fitted dose curve; in most records, active means well fitted curve in the direction sought with a large enough effect; inconclusive means small, poorly fitted or top-dose-only effect, or another doubt; inactive means no such curve, though single readings can be large; an effect the other way counts as inactive or inconclusive.

We go through four compounds from PubChem BioAssay (NCATS).

Chain of 3',5'-cyclic-AMP phosphodiesterase 4B (Homo sapiens) (Q07343 whole entry, looked up): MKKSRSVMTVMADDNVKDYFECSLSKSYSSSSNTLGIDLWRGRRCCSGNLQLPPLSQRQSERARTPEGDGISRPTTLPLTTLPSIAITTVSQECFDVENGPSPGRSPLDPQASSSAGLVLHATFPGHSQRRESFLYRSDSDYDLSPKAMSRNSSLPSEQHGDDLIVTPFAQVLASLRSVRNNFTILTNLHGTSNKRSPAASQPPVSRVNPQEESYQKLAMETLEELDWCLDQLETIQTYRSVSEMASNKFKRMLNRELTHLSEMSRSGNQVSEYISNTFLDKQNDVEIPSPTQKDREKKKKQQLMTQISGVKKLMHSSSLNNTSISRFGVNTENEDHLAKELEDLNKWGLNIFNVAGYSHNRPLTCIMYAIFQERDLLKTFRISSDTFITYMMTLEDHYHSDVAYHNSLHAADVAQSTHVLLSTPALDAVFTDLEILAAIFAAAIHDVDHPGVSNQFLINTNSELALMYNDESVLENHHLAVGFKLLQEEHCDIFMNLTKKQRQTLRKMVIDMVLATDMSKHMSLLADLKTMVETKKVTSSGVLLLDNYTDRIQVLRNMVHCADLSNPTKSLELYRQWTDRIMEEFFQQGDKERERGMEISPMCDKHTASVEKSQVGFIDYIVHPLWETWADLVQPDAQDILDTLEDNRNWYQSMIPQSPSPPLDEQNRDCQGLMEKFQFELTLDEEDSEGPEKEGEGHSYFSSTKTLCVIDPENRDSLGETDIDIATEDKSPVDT
Chain of Glucocorticoid receptor (Homo sapiens) (P04150 whole entry, looked up, the tested form may be a part): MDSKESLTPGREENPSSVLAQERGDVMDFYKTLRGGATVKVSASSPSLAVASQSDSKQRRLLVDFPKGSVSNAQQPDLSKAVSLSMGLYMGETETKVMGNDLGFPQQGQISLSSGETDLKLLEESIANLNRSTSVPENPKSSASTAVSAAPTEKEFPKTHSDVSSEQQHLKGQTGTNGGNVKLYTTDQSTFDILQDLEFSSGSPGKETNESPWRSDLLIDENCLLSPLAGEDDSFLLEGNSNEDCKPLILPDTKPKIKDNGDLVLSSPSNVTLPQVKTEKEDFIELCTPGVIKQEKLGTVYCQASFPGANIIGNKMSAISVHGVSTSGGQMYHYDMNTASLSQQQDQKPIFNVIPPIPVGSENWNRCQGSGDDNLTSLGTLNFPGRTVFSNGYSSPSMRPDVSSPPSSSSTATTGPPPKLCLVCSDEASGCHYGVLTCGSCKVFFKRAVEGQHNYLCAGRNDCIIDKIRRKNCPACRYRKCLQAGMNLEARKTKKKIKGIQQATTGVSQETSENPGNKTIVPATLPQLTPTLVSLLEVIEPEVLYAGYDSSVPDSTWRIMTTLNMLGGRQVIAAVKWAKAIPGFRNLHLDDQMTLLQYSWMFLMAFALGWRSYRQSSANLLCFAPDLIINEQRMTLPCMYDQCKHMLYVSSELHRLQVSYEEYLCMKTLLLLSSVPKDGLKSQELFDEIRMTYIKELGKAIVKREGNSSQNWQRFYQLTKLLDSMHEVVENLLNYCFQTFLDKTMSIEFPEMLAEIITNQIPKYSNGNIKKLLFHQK
Chain of Ubiquitin carboxyl-terminal hydrolase 1 (Homo sapiens) (O94782 whole entry, looked up): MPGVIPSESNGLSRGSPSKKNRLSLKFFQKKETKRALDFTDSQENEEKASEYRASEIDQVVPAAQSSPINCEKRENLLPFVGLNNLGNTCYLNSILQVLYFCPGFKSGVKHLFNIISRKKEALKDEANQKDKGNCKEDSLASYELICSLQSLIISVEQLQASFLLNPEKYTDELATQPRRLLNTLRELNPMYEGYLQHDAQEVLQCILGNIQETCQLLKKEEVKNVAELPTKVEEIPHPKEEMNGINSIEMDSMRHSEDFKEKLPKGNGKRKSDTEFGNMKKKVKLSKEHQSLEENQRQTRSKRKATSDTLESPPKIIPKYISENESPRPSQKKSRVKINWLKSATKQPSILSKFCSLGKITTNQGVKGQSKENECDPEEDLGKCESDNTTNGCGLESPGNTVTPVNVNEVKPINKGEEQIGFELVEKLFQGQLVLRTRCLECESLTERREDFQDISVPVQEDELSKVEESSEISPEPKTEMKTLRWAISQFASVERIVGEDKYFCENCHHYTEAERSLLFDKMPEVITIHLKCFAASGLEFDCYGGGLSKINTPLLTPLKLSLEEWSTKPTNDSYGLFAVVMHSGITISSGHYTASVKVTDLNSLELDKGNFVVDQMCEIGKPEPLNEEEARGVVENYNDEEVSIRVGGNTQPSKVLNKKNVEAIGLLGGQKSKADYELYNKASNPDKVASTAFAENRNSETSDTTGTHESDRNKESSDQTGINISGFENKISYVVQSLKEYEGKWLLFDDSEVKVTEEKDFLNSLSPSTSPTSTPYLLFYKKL
Chain of Cytochrome P450 1A2 (Homo sapiens) (P05177 whole entry, looked up): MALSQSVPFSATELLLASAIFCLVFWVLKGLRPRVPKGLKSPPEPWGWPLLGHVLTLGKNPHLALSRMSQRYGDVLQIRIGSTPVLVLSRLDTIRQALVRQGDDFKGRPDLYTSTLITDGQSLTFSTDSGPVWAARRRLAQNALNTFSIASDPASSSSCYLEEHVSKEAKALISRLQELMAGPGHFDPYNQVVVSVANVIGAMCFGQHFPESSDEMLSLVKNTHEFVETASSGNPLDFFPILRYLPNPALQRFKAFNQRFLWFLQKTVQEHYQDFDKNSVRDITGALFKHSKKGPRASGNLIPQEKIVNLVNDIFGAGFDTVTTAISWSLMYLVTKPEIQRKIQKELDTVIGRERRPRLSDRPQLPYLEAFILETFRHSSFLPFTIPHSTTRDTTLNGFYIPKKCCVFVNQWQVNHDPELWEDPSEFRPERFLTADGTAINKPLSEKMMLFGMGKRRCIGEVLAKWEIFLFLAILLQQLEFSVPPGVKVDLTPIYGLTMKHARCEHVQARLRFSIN
Chain of ATP-dependent 6-phosphofructokinase (Trypanosoma brucei brucei) (O15648 whole entry, looked up): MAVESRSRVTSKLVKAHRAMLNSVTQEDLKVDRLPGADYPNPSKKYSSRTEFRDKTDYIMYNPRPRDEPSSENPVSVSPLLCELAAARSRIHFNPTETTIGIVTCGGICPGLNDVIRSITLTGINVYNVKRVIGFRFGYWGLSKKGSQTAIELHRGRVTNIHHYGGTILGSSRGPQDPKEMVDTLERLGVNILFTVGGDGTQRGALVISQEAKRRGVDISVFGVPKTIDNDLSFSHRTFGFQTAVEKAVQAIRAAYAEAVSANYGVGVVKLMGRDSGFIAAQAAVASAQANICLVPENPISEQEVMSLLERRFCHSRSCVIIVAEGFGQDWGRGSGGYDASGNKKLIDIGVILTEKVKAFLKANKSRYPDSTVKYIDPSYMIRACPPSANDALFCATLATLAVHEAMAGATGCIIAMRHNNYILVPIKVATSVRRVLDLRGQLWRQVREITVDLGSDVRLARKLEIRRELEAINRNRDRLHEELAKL
Chain of Luciferin 4-monooxygenase (Photinus pyralis) (P08659 whole entry, looked up): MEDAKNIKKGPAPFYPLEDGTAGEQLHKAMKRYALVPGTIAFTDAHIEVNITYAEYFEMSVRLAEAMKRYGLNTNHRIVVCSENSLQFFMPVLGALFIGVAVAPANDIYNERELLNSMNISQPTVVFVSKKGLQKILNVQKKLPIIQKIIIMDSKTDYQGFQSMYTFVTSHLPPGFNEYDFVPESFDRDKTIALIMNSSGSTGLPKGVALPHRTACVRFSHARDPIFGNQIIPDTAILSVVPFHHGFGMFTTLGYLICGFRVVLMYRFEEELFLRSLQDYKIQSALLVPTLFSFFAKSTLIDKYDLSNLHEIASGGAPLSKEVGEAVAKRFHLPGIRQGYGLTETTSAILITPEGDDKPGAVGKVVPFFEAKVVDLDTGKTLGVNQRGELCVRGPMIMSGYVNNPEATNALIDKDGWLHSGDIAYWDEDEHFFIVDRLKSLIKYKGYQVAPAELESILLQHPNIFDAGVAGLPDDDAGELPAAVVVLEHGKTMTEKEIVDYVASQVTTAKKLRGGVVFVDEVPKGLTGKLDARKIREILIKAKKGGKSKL

Consider `OCCN1CCN(CC/C=C2\c3ccccc3Sc3ccc(C(F)(F)F)cc32)CC1`, for which the activity change, negative = inhibition was 16.2% (inactive) in experiment [1] (at 17.2 µM (top of the series)), 29.4% (inactive) in [1] (at 38 µM (top of the series)) and -3.77% (inactive) in [8]. The Potency is 7.94 µM (active) and 5.01 µM (active) in experiment [2]; > 46 µM (inactive) and > 20.6 µM (inactive) in experiment [4]; > 46 µM (inactive) and > 20.6 µM (inactive) in experiment [5]. Further, the activity, negative = inhibition was 5.96% (inactive) in experiment [3] (at 17.2 µM (top of the series)) and -10.3% (inactive) in experiment [3] (at 38 µM (top of the series)). The Potency result in [6], in experiment [7] and in experiment [9] was “inactive” throughout. Further, the figures for the max response in experiment [8] (setting [14]) and in experiment [8] (setting [15]) were -13.1% and -14.8%, respectively.
With `C[C@@H](CN(C)C)CN1c2ccccc2CCc2ccccc21`, the activity change, negative = inhibition was 77.9% [activator] (active) in experiment [1] (at 17.2 µM (top of the series)), 90.9% [activator] (active) in experiment [1] (at 38 µM (top of the series)) and -5.99% (inactive) in [8]. Besides, the Potency entry (in experiment [2]; in experiment [6]; in experiment [7]; in experiment [9]; with CP201; with CP238) was “inactive” each time. Also, the Potency entry with CP262, in the experiment on CP265, in the experiment with FAB9 and in the experiment on JCK was “inactive” each time. Moreover, the activity, negative = inhibition in experiment [3] (at 17.2 µM (top of the series)) was 1.59% (inactive); in experiment [3] (at 38 µM (top of the series)), -7% (inactive); in experiment [12] (parasite line A) it was -6.2% (inactive). In addition, the max response in [8] (setting [14]) is -11.8%; in experiment [8] (setting [15]) it was -16.4%. For the same compound, the compound was called inactive in [10] and in [11].
On to `CCN1C(=O)N[C@@H](c2ccccc2)C1=O`, for which the activity change, negative = inhibition is -1.74% [at 17.2 µM] (inactive) in [1] (setting [16]), 1.96% [at 17.2 µM] (inactive) in experiment [13] and -2.13% (inactive) in experiment [8]. Besides, the Potency result (in experiment [2]; in experiment [6]; in experiment [7]; in experiment [9]; with AS120; in the experiment on CP201) was “inactive” throughout. Moreover, the Potency entry with CP238, with CP262, in the experiment with CP265, with FAB9 and in the experiment with JCK was “inactive” in each case. For the same compound, the values for the activity, negative = inhibition in experiment [3] (setting [16]), in experiment [12] (parasite line A) and in experiment [12] (parasite line B) were -21.2% [at 17.2 µM] (inactive), -3.65% (inactive) and 13.5% (inactive), respectively. Moreover, the Potency in experiment [4] and in experiment [5] was > 20.6 µM (inactive) in each case. Also, the results for the max response in experiment [8] (setting [14]) and in experiment [8] (setting [15]) were -10.1% and -9.51%, respectively. Also, the compound was called inactive in [10] and in [11].
As to `CN(C)CC[C@@H](c1ccccc1)c1ccccn1`, the results for the activity change, negative = inhibition in experiment [1] (at 17.2 µM (top of the series)), in experiment [1] (at 38 µM (top of the series)) and in experiment [8] were 4.02% (inactive), 8.55% (inactive) and 1.47% (inactive), respectively. For the same compound, the Potency result in experiment [2], in experiment [6], in [7] and in experiment [9] was “inactive” in each case. Besides, the results for the activity, negative = inhibition in experiment [3] (at 17.2 µM (top of the series)) and in experiment [3] (at 38 µM (top of the series)) were 8.97% (inactive) and 22.6% (inactive), respectively. Further, the Potency in experiment [4] is > 46 µM (inactive) and > 20.6 µM (inactive); in [5] it was > 46 µM (inactive) and > 20.6 µM (inactive). Further, the max response is 1.01% in experiment [8] (setting [14]) and 2.03% in [8] (setting [15]).
